The subject of assay [1] is Human papillomavirus type 1a protein E7 (residues 44-93). The experiment in a line: HPV1a E7 fragment binders on microarrays, primary screen, biochemical, small-molecule microarray, residues 44-93, 635 nm fluorescence (AID 1108).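 Note: E7 fragment applied at 1 µg/mL in TBST for 1 h at 4 C; score combines spot fluorescence with its signal to noise ratio.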 As to conditions: small-molecule microarray binding, fluorescence 635 nm; higher = more signal.
A short description of assay [2]: modulators of HCV replicon luciferase signal, primary screen, HCV replication inhibitor project, Huh7 cells, luciferase reporter (AID 1109).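 Note: huh7 hepatoma cells harbouring a luciferase neomycin HCV replicon reporter; luciferase luminescence as measure of HCV replicon replication; test concentration not given here.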 As to conditions: 48 h, higher = more signal.
Assay [3] addresses Left-right determination factor 2 (Homo sapiens) (UniProt O00292). The experiment in a line: LEFTY2 binders on small-molecule microarrays, primary screen, biochemical, small-molecule microarray, 635 nm fluorescence scan (AID 1110). Conditions: LEFTY2 binding, higher = more signal.
The target in assay [4] is Calmodulin-1 (Homo sapiens) (UniProt P0DP23). The experiment in a line: CALM1 binders on microarrays, EGTA buffer, profiling panel, biochemical, small-molecule microarray, Cy5-labelled CALM1 (AID 1111).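 Note: labelled calmodulin applied in Tris saline Tween buffer holding calcium plus EGTA and DTT.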 As to conditions: Cy5-CALM1 binding fluorescence, higher = more signal.
For assay [5] the target is unchanged. Put plainly: calcium-bound CALM1 binders on microarrays, profiling panel, artefact control for SMM control-protein annotation, biochemical, small-molecule microarray, Cy5-labelled CALM1, plus calcium (AID 1112).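 Note: score merges spot fluorescence with signal to noise from triplicate slides.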 Conditions: Cy5-CALM1 binding fluorescence, higher = more signal.
Assay [6] is described as follows: small-molecule microarray binders of probe aWnt5a, primary screen, biochemical, biotinylated probe, 635/667 nm fluorescence (AID 1113).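 Note: score merges 667 nm fluorescence intensity with signal-to-noise per printed feature.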 Conditions: higher = more signal.
Assay [7] can be described thus: small-molecule microarray binders of probe aShh, primary screen, biochemical, biotinylated probe, 635/667 nm fluorescence (AID 1114).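 Note: probe is biotin-labelled aShh protein from a stem cell growth factor screen; measures binding of labelled protein to compounds printed on the slide; score merges feature fluorescence at 667 nm with signal-to-noise.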 As to conditions: higher = more signal.
A short description of assay [8]: small-molecule microarray binders of probe aNog, primary screen, biochemical, biotinylated probe, 635/667 nm fluorescence (AID 1115).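 Note: probe is biotinylated aNog protein used at 0.15 µg/mL for 1 h at 4 C; z-score combines 667 nm fluorescence of each spot with its signal to noise.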 Conditions: higher = more signal.
For assay [9], the target named is Torsin-1A-interacting protein 1 (Homo sapiens) (UniProt Q5JTV8). The experiment in a line: LAP1 binders from COS7 cell lysate, primary screen, small-molecule microarray, 635/667 nm fluorescence (AID 1116). Conditions: COS7-hLAP1 lysate binding, 635 nm fluorescence, higher = more signal.
Torsin-1A-interacting protein 1 (Homo sapiens), sequence (Q5JTV8 whole entry, looked up): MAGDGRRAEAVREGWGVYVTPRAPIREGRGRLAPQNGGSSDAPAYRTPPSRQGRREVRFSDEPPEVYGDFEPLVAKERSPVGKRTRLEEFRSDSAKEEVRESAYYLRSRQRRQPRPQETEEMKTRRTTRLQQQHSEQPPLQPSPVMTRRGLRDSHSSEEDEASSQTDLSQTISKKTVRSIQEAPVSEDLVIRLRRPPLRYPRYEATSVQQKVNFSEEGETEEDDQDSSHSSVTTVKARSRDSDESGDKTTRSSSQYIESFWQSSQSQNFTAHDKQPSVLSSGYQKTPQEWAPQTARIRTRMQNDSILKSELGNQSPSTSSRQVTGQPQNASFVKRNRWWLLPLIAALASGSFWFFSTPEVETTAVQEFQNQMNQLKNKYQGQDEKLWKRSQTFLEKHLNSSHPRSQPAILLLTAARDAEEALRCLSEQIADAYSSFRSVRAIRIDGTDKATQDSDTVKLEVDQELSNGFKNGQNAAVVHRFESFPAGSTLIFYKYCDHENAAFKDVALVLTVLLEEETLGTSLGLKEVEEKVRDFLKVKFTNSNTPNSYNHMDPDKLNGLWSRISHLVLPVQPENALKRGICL
For assay [10], the target named is Alpha-bungarotoxin (Bungarus multicinctus) (UniProt P60615). Put plainly: alpha-bungarotoxin binders on microarray, profiling panel, artefact control for SMM control protein annotation, biochemical, small-molecule microarray, Alexa647 label, 635/667 nm fluorescence (AID 1117). As to conditions: alpha-BTX-A647 binding fluorescence, higher = more signal.
Alpha-bungarotoxin (Bungarus multicinctus), sequence (P60615 whole entry, looked up): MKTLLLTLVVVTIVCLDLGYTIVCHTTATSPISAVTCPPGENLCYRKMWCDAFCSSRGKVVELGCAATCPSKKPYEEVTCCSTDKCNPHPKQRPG
A further assay deals with Albumin (Bos taurus) (UniProt P02769). Put plainly: bovine serum albumin binders on microarray, profiling panel, artefact control for SMM control protein annotation, biochemical, small-molecule microarray, Alexa647 label, 635/667 nm fluorescence (AID 1118).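 Note: score merges 667 nm emission intensity and signal-to-noise per printed compound spot.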 As to conditions: BSA-A647 binding, fluorescence 635 nm, higher = more signal.
Albumin (Bos taurus), sequence (P02769 whole entry, looked up): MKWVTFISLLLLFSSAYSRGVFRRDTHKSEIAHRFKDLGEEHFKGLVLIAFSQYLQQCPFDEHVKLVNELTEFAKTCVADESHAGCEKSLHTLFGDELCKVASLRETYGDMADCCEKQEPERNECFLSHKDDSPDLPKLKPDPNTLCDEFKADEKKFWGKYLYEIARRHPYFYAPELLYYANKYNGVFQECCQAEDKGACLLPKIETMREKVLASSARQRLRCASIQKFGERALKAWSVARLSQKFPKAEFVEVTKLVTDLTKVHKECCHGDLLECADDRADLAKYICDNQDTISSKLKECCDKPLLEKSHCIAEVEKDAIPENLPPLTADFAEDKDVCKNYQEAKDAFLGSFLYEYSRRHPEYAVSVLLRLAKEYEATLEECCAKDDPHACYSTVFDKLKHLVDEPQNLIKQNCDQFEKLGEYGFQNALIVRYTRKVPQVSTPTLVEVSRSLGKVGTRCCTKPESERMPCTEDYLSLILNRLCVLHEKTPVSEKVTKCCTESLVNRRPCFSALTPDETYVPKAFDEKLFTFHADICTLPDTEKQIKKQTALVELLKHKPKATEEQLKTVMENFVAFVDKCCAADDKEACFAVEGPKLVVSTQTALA
The nature of assay [11]: small-molecule microarray binders of probe aXIP, primary screen, biochemical, NeuroSMM set, 635/667 nm fluorescence (AID 1119).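 Note: probe is the protein aXip251-270 applied at 1 µg/mL to compound-printed slides; binding of probe to printed compounds measured as 667 nm fluorescence plus signal to noise.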 As to conditions: higher = more signal, called active from +8 up or from −8 down.
Assay [12] in a line: small-molecule binders of probe aNOTCH3, primary screen, biochemical, small-molecule microarray, 635/667 nm fluorescence (AID 1120).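 Note: probe is a biotin-tagged antibody raised against NOTCH3 rather than NOTCH3 protein; score merges spot fluorescence near 667 nm with spot signal to noise.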 As to conditions: higher = more signal.
Assay [13] is described as follows: small-molecule binders of probe aNOTCH2, primary screen, biochemical, small-molecule microarray, 635/667 nm fluorescence (AID 1121).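 Note: score merges feature fluorescence read at 667 nm with its signal to noise.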 Conditions: higher = more signal.
The target in assay [14] is Carbonic anhydrase 2 (Homo sapiens) (UniProt P00918). Put plainly: CAII small-molecule binders, profiling panel, biochemical, small-molecule microarray, Alexa647-labelled CAII (AID 1122). Conditions: CAII-A647 binding fluorescence, higher = more signal.
A short description of assay [15]: COS7 lysate on small-molecule microarray, probe aHis, 635 nm (AID 1123).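 Note: z-score combines 667nm fluorescence intensity with signal-to-noise per printed compound spot.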 As to conditions: COS7 cell lysate, fluorescence, higher = more signal.
Assay [16] in a line: compound binding in COS7 lysate, probe aLAP1, primary screen, cell lysate, small-molecule microarray (AID 1124).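 Note: lysate comes from COS7 cells expressing LAP1 and is applied at 0.3 µg/mL; score merges spot fluorescence near 667 nm with signal-to-noise over triplicate slides.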 As to conditions: probe aLAP1, fluorescence, higher = more signal.
The test system of a further assay is Sam68 (KHDRBS1). Put plainly: Sam68 small-molecule binders, primary screen, biochemical, small-molecule microarray, 635 nm fluorescence (AID 1125).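 Note: score merges 667 nm channel intensity with signal to noise over triplicate slides.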 Conditions: small-molecule microarray binding, higher = more signal.
Assay [17] has as its system Chordin-like protein 2 (CHRDL2). The experiment in a line: CHRDL2 small-molecule binders, primary screen, biochemical, small-molecule microarray, 635 nm fluorescence (AID 1126).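 Note: printed compound slides probed with Chrdl2 protein at 4 µg/mL for 1 h at 4 C; score merges 667 nm emission intensity with signal to noise over three replicate slides.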 Conditions: small-molecule microarray binding, fluorescence 635 nm; higher = more signal.
The target of assay [18] is Concanavalin-A (Canavalia ensiformis) (UniProt P02866). The experiment in a line: ConA small-molecule binders, primary screen, artefact control for SMM control protein annotation, biochemical, small-molecule microarray, Alexa647 label, 635 nm (AID 1127).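 Note: z combines 667 nm emission intensity with signal-to-noise across three replicate slides.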 As to conditions: ConA-A647 binding fluorescence, higher = more signal.
Concanavalin-A (Canavalia ensiformis), sequence (P02866 whole entry, looked up): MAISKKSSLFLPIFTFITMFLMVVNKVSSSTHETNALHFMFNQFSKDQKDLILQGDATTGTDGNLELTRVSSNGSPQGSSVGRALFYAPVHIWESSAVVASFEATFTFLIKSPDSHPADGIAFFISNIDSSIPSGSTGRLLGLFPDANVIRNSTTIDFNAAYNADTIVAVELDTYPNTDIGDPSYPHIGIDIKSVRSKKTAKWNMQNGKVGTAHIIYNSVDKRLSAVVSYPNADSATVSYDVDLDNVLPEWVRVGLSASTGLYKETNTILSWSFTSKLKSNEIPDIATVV

Each structure is given as a SMILES string. The source made the active and inactive calls.

Left-right determination factor 2 (Homo sapiens), sequence (O00292 whole entry, looked up): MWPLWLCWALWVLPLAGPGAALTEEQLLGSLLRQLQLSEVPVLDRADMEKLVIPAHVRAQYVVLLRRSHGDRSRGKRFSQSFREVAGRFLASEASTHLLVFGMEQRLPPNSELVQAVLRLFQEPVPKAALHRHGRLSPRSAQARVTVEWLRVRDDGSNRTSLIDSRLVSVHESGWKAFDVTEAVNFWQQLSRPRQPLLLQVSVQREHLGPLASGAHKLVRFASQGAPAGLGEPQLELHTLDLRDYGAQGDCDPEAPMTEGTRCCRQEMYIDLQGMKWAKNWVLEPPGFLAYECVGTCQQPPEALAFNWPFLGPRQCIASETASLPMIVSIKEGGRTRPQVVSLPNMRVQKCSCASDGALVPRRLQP

As for `CN(C)CCCCNC(=O)[C@H]1C[C@H]2C(=O)N[C@@H](CCCC[N+](C)(C)C)C(=O)N2[C@H]1c1cccc(OCCO)c1`, the composite z-score is 1.37 in [1]; 0.206 in [3]; 0.285 in assay [4]; -0.166 in assay [5]; -0.0792 in assay [6]; 0.13 in assay [7]. Besides, the composite z-score in assay [8] is 0.0286; in assay [9], 0.116; in assay [10] it was 0.112; with Albumin (Bos taurus) it was -0.355; in assay [12], -0.0774; in assay [13], -0.112. Besides, the composite z-score in assay [14] worked out at 0.798; in [15], 0.726; in [16], 0.448; in the assay on Sam68 (KHDRBS1), 1.15; in [17], 1.23; in [18] it was 1. For the same compound, the z-score in [2] is -0.156. The composite Z-score in assay [11] is 2.15 (inactive).
As to `O=C1C2C=CC(C(O)c3ccc(Br)cc3)N(Nc3ccccc3)C2C(=O)N1c1ccccc1` (stereo not given), the composite z-score in assay [1] is 0.699; in assay [3], -0.853; in assay [4] it was 0.863; in assay [5], 0.29; in [6] it was 0.0151; in [7], 0.389. Moreover, the composite z-score in assay [8] turned out to be 1.26; in assay [9] it was 0.661; in assay [10], 1.2; with Albumin (Bos taurus), 0.875; in assay [12], 0.328; in [13] it was 0.166. The composite z-score in assay [14] is 0.652; in assay [15], 1.76; in [16] it was 0.189; in the assay with Sam68 (KHDRBS1) it was 0.668; in assay [17], 0.527; in assay [18] it was 0.722. For the same compound, the z-score in assay [2] is 0.393. For the same compound, the composite Z-score in assay [11] is -0.0127 (inactive).
With `CCOC(=O)C[C@H]1[C@H](OC(=O)c2ccccc2-c2ccccc2)[C@@H](NC(=O)c2ccccc2)c2cc(OCCCO)ccc2N1C(=O)Cc1ccc(OC)cc1`, the composite z-score in [1] was -0.12; in assay [3], -0.0713; in assay [4], -0.026; in assay [5], -0.641; in assay [6], -0.107; in assay [7] it was -0.289. In addition, the composite z-score in assay [8] is -0.0877; in [9] it was 0.593; in assay [10] it was 0.66; with Albumin (Bos taurus), -0.261; in assay [12], -0.0055; in assay [13], 0.669. In addition, the composite z-score in [14] is -0.0956; in [15], 0.428; in assay [16] it was 0.368; with Sam68 (KHDRBS1), -0.0802; in assay [17], 0.0666; in [18] it was 0.588. In assay [2], this compound returned a z-score of -1.31. Also, the composite Z-score in assay [11] is -0.0282 (inactive).
As to `COc1cc2c(cc1OC)CN(C(=O)[C@@H]1[C@H]3C(=O)O[C@H](c4ccccc4)[C@H](c4ccccc4)N3[C@H](c3ccc(O)cc3)[C@@]13C(=O)Nc1ccc(C#CCNC(N)=O)cc13)CC2`, the composite z-score was 0.762 in [1]; 0.382 in [3]; 0.186 in assay [4]; -0.0936 in assay [5]; -0.0367 in [6]; 0.0062 in assay [7]. For the same compound, the composite z-score was -0.115 in assay [8]; 0.0623 in assay [9]; 0.469 in assay [10]; 0.0738 with Albumin (Bos taurus); 0.114 in assay [12]; -0.182 in [13]. Moreover, the composite z-score in assay [14] was -0.0348; in [15], 0.276; in assay [16], 1.06; in the assay on Sam68 (KHDRBS1), 0.425; in [17], 0.498; in assay [18] it was 0.826. For the same compound, in [2], the z-score was -0.126. Further, in assay [11], the composite Z-score is 0.507 (inactive).
On to `CC(C)C(CO)N1C(=O)[C@@H]2[C@H]3C(=O)OCC=C[C@H]3OC23C=CCN(Cn2nnc4ccccc42)C(=O)[C@@H]13` (stereo not given in full), for which the composite z-score was -0.484 in assay [1]; -0.734 in assay [3]; -0.323 in [4]; 0.608 in assay [5]; -0.226 in [6]; 0.35 in assay [7]. For the same compound, the composite z-score is -0.358 in assay [8]; -0.273 in [9]; -0.284 in assay [10]; -1.25 in the assay with Albumin (Bos taurus); -0.226 in [12]; -0.204 in assay [13]. Also, the composite z-score in assay [14] is 0.931; in [15] it was -0.0704; in [16], -0.215; with Sam68 (KHDRBS1), -0.821; in assay [17], -1.73; in [18] it was -1.34. The compound also had a z-score in [2] of -0.634. Moreover, in assay [11], the composite Z-score is -0.274 (inactive).

Values taken from PubChem BioAssay.
